Laboratory results as given in publication PMC7862700, “An all-to-all approach to the identification of sequence-specific readers for epigenetic DNA modifications on cytosine”.

Tests used:
Assay in all cases: DAPPL (digital affinity profiling via proximity ligation, sequencing); 10 mM Tris-HCl pH 7.5, 50 mM NaCl, 1 mM DTT, 4% glycerol, room temperature, 30 min; GST-TFs on glutathione beads, 16-mer random dsDNA library, 0.1% formaldehyde crosslink after washing; high values mean tight binding
Details in all cases: protein: recombinant; tags: N-terminal GST; dsDNA, one strand shown
ERF = target: T1, ERF (Homo sapiens, UniProt P50548 1-548)
T1 sequence: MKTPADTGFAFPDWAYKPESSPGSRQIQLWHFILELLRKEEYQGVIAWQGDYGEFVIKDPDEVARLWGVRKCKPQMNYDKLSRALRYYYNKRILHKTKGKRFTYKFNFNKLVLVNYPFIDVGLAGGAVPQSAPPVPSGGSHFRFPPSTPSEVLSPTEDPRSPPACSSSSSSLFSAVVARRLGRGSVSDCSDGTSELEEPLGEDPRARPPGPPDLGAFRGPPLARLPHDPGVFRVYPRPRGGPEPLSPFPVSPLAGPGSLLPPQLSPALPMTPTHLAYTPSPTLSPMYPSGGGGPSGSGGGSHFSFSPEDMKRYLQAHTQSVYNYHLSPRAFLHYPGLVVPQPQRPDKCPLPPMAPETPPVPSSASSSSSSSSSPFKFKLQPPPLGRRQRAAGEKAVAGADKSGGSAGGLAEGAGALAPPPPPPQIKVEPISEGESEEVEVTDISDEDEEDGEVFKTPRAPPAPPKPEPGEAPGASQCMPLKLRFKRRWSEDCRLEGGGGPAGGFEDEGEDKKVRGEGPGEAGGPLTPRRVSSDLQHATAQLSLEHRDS
In short: (§1)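 A tag-only sample was pooled with DNA-barcoded human transcription factors that had been expressed in yeast as GST fusions and captured on glutathione beads. The pools were incubated for 30 min at room temperature with 200 nmole of a random double-stranded 16-mer DNA library in Tris/NaCl/DTT/glycerol buffer, then washed, crosslinked with 0.1% formaldehyde, proximity-ligated (BsaI/T4 ligase, 1 h, 37 °C), PCR-amplified and sequenced on an Illumina NextSeq500. Binding signal is each hexamer's read frequency for a factor divided by its frequency for the tag-only sample.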

ETV3L = target: T2, ETV3L (Homo sapiens, UniProt Q6ZN32 1-361)
T2 sequence: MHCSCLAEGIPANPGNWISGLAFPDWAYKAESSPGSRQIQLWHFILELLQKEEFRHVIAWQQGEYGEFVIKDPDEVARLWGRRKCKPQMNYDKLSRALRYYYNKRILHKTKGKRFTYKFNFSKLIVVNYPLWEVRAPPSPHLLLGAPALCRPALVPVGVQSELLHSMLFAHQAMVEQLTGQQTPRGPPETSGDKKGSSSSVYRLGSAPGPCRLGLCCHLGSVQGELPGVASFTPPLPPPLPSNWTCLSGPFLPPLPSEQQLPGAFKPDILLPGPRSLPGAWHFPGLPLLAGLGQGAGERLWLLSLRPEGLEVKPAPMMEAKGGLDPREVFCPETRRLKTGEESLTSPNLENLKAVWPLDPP
In short: as §1

ETS2 = target: T3, ETS2 (Homo sapiens, UniProt P15036 1-469)
T3 sequence: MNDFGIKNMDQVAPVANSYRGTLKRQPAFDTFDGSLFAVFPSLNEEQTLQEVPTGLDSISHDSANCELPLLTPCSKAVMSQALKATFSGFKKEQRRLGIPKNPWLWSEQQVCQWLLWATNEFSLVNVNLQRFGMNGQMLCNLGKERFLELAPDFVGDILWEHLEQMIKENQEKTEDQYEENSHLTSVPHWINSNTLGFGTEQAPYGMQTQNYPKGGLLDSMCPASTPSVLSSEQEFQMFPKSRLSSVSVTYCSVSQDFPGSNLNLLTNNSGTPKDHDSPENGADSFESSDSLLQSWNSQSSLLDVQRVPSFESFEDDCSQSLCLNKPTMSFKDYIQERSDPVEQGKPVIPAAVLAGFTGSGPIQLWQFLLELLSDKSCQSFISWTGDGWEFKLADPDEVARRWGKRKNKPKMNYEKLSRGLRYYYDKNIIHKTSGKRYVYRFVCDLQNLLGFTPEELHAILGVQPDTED
In short: as §1

SPDEF = target: T4, SPDEF (Homo sapiens, UniProt O95238 1-335)
T4 sequence: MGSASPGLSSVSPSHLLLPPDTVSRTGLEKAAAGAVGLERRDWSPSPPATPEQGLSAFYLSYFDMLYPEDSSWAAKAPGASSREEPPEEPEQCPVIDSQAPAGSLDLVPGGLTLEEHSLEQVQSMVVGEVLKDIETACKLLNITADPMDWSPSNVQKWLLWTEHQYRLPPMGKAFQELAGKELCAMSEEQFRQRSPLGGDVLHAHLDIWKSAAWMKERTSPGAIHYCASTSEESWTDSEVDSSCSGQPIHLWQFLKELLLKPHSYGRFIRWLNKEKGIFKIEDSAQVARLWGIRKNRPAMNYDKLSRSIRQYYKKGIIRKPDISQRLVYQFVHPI
In short: as §1

ETV7 = target: T5, ETV7 (Homo sapiens, UniProt Q9Y603 1-341)
T5 sequence: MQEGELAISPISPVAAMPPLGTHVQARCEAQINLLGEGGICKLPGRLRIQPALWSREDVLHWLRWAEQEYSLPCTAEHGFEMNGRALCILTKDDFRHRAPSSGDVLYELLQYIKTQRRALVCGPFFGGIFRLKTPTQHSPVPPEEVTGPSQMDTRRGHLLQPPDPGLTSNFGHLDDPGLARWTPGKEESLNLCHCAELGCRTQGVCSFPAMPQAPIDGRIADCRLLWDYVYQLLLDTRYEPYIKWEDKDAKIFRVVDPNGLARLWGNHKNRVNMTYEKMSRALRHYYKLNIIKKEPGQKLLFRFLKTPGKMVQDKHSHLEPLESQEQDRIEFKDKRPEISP
In short: as §1

ELF5 = target: T6, ELF5 (Homo sapiens, UniProt Q9UKW6-2 1-255)
T6 sequence: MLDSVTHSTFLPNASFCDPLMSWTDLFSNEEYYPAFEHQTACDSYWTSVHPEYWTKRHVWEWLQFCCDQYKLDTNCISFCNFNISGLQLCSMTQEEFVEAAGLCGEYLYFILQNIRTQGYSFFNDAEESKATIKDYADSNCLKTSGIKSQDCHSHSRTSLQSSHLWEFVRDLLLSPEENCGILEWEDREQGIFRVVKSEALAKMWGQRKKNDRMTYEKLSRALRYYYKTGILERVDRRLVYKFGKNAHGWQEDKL
In short: as §1

ETV3 = target: T7, ETV3 (Homo sapiens, UniProt P41162-2 1-143)
T7 sequence: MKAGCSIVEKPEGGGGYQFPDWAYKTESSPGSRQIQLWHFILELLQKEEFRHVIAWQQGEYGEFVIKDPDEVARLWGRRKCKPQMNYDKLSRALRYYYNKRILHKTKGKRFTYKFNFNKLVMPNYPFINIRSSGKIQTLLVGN
In short: as §1

ETV6 = ETV6 (Homo sapiens, UniProt P41212 1-452)
In short: as §1

ETV6, sequence (P41212 whole entry): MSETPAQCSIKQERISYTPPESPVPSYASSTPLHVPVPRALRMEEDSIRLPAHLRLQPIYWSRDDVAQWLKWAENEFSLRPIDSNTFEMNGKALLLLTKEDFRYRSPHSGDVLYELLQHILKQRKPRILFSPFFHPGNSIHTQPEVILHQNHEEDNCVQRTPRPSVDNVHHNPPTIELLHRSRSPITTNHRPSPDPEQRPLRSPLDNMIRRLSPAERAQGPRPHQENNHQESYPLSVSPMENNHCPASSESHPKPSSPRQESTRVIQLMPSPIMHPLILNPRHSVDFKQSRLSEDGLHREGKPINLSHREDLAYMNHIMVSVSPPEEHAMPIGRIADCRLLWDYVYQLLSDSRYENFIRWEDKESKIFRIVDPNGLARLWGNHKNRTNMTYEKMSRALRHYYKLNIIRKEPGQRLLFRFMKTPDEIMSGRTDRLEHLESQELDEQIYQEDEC

In the case of ACATAT, the binding signal (ERF) is reported as 1.34 fold enrichment (6-mer frequency, TF over GST control), the binding signal (ETV3L) is reported as 1.29 fold enrichment (6-mer frequency, TF over GST control) and the binding signal (ETS2) is reported as 1.27 fold enrichment (6-mer frequency, TF over GST control). For the same sequence, the binding signal (SPDEF) was 1.38 fold enrichment (6-mer frequency, TF over GST control), the binding signal (ETV7) was 1.37 fold enrichment (6-mer frequency, TF over GST control) and the binding signal (ELF5) was 1.2 fold enrichment (6-mer frequency, TF over GST control). The binding signal (ETV3) was 1.28 fold enrichment (6-mer frequency, TF over GST control) and the binding signal (ETV6) was 1.21 fold enrichment (6-mer frequency, TF over GST control).

For TCATCC, the binding signal (ERF) was 1.2 fold enrichment (6-mer frequency, TF over GST control), the binding signal (ETV3L) was 1.42 fold enrichment (6-mer frequency, TF over GST control) and the binding signal (ETS2) was 1.35 fold enrichment (6-mer frequency, TF over GST control). For the same sequence, the binding signal (SPDEF) was 1.85 fold enrichment (6-mer frequency, TF over GST control), the binding signal (ETV7) was 1.24 fold enrichment (6-mer frequency, TF over GST control) and the binding signal (ELF5) was 1.6 fold enrichment (6-mer frequency, TF over GST control). For the same sequence, the binding signal (ETV3) was 1.55 fold enrichment (6-mer frequency, TF over GST control) and the binding signal (ETV6) was 1.38 fold enrichment (6-mer frequency, TF over GST control).

In the case of TCTTAG, the binding signal (ERF) is reported as 1.21 fold enrichment (6-mer frequency, TF over GST control), the binding signal (ETV3L) is reported as 1.35 fold enrichment (6-mer frequency, TF over GST control) and the binding signal (ETS2) is reported as 1.13 fold enrichment (6-mer frequency, TF over GST control). For the same sequence, the binding signal (SPDEF) was 1.24 fold enrichment (6-mer frequency, TF over GST control), the binding signal (ETV7) was 1.18 fold enrichment (6-mer frequency, TF over GST control) and the binding signal (ELF5) was 1.21 fold enrichment (6-mer frequency, TF over GST control). For the same sequence, the binding signal (ETV3) was 1.2 fold enrichment (6-mer frequency, TF over GST control) and the binding signal (ETV6) was 1.19 fold enrichment (6-mer frequency, TF over GST control).

In the case of CTGGAA, the binding signal (ERF) is reported as 1.26 fold enrichment (6-mer frequency, TF over GST control), the binding signal (ETV3L) is reported as 1.36 fold enrichment (6-mer frequency, TF over GST control) and the binding signal (ETS2) is reported as 1.3 fold enrichment (6-mer frequency, TF over GST control). The binding signal (SPDEF) was 1.16 fold enrichment (6-mer frequency, TF over GST control), the binding signal (ETV7) was 1.32 fold enrichment (6-mer frequency, TF over GST control) and the binding signal (ELF5) was 1.34 fold enrichment (6-mer frequency, TF over GST control). The binding signal (ETV3) was 1.27 fold enrichment (6-mer frequency, TF over GST control) and the binding signal (ETV6) was 1.34 fold enrichment (6-mer frequency, TF over GST control).

In the case of TCCCTA, the binding signal (ERF) is reported as 1.43 fold enrichment (6-mer frequency, TF over GST control), the binding signal (ETV3L) is reported as 1.39 fold enrichment (6-mer frequency, TF over GST control) and the binding signal (ETS2) is reported as 1.32 fold enrichment (6-mer frequency, TF over GST control). For the same sequence, the binding signal (SPDEF) was 1.4 fold enrichment (6-mer frequency, TF over GST control), the binding signal (ETV7) was 1.16 fold enrichment (6-mer frequency, TF over GST control) and the binding signal (ELF5) was 1.67 fold enrichment (6-mer frequency, TF over GST control). The binding signal (ETV3) was 1.38 fold enrichment (6-mer frequency, TF over GST control) and the binding signal (ETV6) was 1.17 fold enrichment (6-mer frequency, TF over GST control).

For ATGATA, the binding signal (ERF) was 1.21 fold enrichment (6-mer frequency, TF over GST control), the binding signal (ETV3L) was 1.22 fold enrichment (6-mer frequency, TF over GST control) and the binding signal (ETS2) was 1.17 fold enrichment (6-mer frequency, TF over GST control). For the same sequence, the binding signal (SPDEF) was 1.22 fold enrichment (6-mer frequency, TF over GST control), the binding signal (ETV7) was 1.16 fold enrichment (6-mer frequency, TF over GST control) and the binding signal (ELF5) was 1.23 fold enrichment (6-mer frequency, TF over GST control). The binding signal (ETV3) was 1.2 fold enrichment (6-mer frequency, TF over GST control) and the binding signal (ETV6) was 1.18 fold enrichment (6-mer frequency, TF over GST control).

For CTACAC, the binding signal (ERF) was 1.31 fold enrichment (6-mer frequency, TF over GST control), the binding signal (ETV3L) was 1.4 fold enrichment (6-mer frequency, TF over GST control) and the binding signal (ETS2) was 1.25 fold enrichment (6-mer frequency, TF over GST control). For the same sequence, the binding signal (SPDEF) was 1.39 fold enrichment (6-mer frequency, TF over GST control), the binding signal (ETV7) was 1.25 fold enrichment (6-mer frequency, TF over GST control) and the binding signal (ELF5) was 1.36 fold enrichment (6-mer frequency, TF over GST control). The binding signal (ETV3) was 1.39 fold enrichment (6-mer frequency, TF over GST control) and the binding signal (ETV6) was 1.36 fold enrichment (6-mer frequency, TF over GST control).

With AAAGTA the binding signal (ERF) was 1.11 fold enrichment (6-mer frequency, TF over GST control), the binding signal (ETV3L) was 1.18 fold enrichment (6-mer frequency, TF over GST control) and the binding signal (ETS2) was 1.17 fold enrichment (6-mer frequency, TF over GST control). For the same sequence, the binding signal (SPDEF) was 1.13 fold enrichment (6-mer frequency, TF over GST control), the binding signal (ETV7) was 1.21 fold enrichment (6-mer frequency, TF over GST control) and the binding signal (ELF5) was 1.18 fold enrichment (6-mer frequency, TF over GST control). The binding signal (ETV3) was 1.14 fold enrichment (6-mer frequency, TF over GST control) and the binding signal (ETV6) was 1.15 fold enrichment (6-mer frequency, TF over GST control).

In the case of CGTTAA, the binding signal (ERF) is reported as 1.06 fold enrichment (6-mer frequency, TF over GST control), the binding signal (ETV3L) is reported as 1.18 fold enrichment (6-mer frequency, TF over GST control) and the binding signal (ETS2) is reported as 1.12 fold enrichment (6-mer frequency, TF over GST control). The binding signal (SPDEF) was 1.1 fold enrichment (6-mer frequency, TF over GST control), the binding signal (ETV7) was 1.12 fold enrichment (6-mer frequency, TF over GST control) and the binding signal (ELF5) was 1.19 fold enrichment (6-mer frequency, TF over GST control). For the same sequence, the binding signal (ETV3) was 1.21 fold enrichment (6-mer frequency, TF over GST control) and the binding signal (ETV6) was 1.16 fold enrichment (6-mer frequency, TF over GST control).
